A selection: hits, their analogues and other compounds. The true share with any hit is near 0.52%.
S aureus helic: inhibitors of S. aureus replicative helicase, primary screen, biochemical, fluorescence unwinding readout. inhibition, % (concentration not given with the values). actives 0.05% (n = 120,000). purified S. aureus helicase, fluorescence unwinding assay. AID 485395, 2010. replicative DNA helicase (DnaC/DnaB), Staphylococcus aureus; in the data active means inhibition above about 25%, passing the limit was not always enough
Sa growth 42C: S. aureus growth inhibition at 42 and 30 °C, primary screen, LtaS inhibitor project, RN4220, two temperatures. relative growth, % (test concentration not listed). OD600, 20 h, 42 °C; hits give low values. AID 720641, 2013. actives 0.53% (n = 170,000);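 active means relative growth at most 50% at the other temperature and 20+ points below 30 °C, or under 10% at both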
Large screens that a line does not name were inactive; ! = a repeat was not active.

Cc1ccsc1C(=O)OCC(=O)N1CCc2ccccc21	none
CCOc1ncnc2c1cnn2-c1ccccc1	none
Cc1ccc(-c2[nH]c3ccccc3c2SCCN)cc1	none (no result: Sa growth 42C)
COc1ccc(-c2nnc(SCCOc3ccc(Cl)cc3)o2)cc1	none
Cc1cc(C(=O)OCc2ccccc2)c(C)o1	none
CCOC(=O)CN1CCN(C=O)CC1	none
O=C1C(Sc2ncn[nH]2)=C/C(=N/S(=O)(=O)c2ccc(F)cc2)c2ccccc21	Sa growth 42C 1.1
CCCOC(=O)C(N)c1ccccc1 (centres undefined)	none
CN(C)CCC(=O)c1ccc2c(c1)OCO2	none
CCOc1nnc(NS(=O)(=O)c2ccc(N=Cc3ccccc3O)cc2)s1	Sa growth 42C 7.8
CC(C)N(CC(=O)c1cccs1)Cc1ccccc1	Sa growth 42C -1.0
COc1cc(-c2nc3sc4c(c3c(=O)o2)CCCC4)cc(OC)c1OC	none (no result: Sa growth 42C)
CCn1c(=O)cc(Nc2ccc(C)c(C)c2)[nH]c1=O	Sa growth 42C 2.4
COc1ccc(N2CCN(CCCNC(=O)C3=C(C)C(=O)OC34CCCCC4)CC2)cc1	none
O=C(O)C1CC(=O)N(CCC23CC4CC(CC(C4)C2)C3)C(=Nc2ccc(Cl)cc2)S1 (centres undefined)	Sa growth 42C -0.5
CC1(C)S[C@@H]2[C@H](NC(=O)COc3ccccc3)C(=O)N2[C@H]1C(=O)O	Sa growth 42C -0.9 (no result: S aureus helic)
CN1/C(=C\C=N\NC(=O)CCN2CCCCC2)C(C)(C)c2ccccc21	none
CN(Cc1ccccc1)S(=O)(=O)c1ccc(NC(=O)c2nc(S(C)(=O)=O)ncc2Cl)cc1	Sa growth 42C 6.2
CS(=O)(=O)c1ccccc1C(=O)Nc1nnc(-c2ccc(Cl)cc2)o1	none
CCSc1nsc(NC(=O)Nc2cccc(F)c2)n1	Sa growth 42C -0.7
COc1ccc(-c2c(C#N)c(SCC(=O)c3ccccc3)nc3c2C(=O)CC(C)(C)C3)cc1	none
O=C(Cc1csc(-c2ccsc2)n1)Nc1cccc(C(=O)NC2CC2)c1	none
CCOC(=O)c1ccc(Nc2nc3nonc3nc2NCc2ccco2)cc1	none
COc1cccc(/C=C/C(=O)Nc2c(F)c(F)c(F)c(F)c2F)c1OC	none
COc1ccc(C(=O)Cn2nc(CNc3ccc(Br)cc3)[n+]3c2CCCCC3)cc1	Sa growth 42C 1.4
CC(C)NC(=S)N/N=C/C1CC=CCC1 (centres undefined)	none
O=C1N=c2ccccc2=C1N=Nc1c(O)[nH]c2ccccc12	none
Cc1ccc(S(=O)(=O)NCCc2csc(-c3ccc(Cl)cc3)n2)cc1	none (no result: S aureus helic)
COC(=O)c1sccc1OC(=O)c1ccc(C(C)(C)C)cc1	none (no result: S aureus helic)
O=C1C(Sc2ncn[nH]2)=C/C(=N/S(=O)(=O)c2cccs2)c2ccccc21	Sa growth 42C 1.4
O=C(NC1CCCCC1)c1sc(=S)n2c1[nH]c(=O)c1ccccc12	Sa growth 42C -0.2
C/C(=N\Nc1ccccc1)C1Cc2ccccc2C(=O)O1 (centres undefined)	none
O=C(c1ccccc1F)N(Cc1ccccc1)C1C=CS(=O)(=O)C1 (centres undefined)	none
Cc1cc(C)n(-c2ccc(C(=O)Oc3ccc4oc5c(c4c3)CCCC5)cc2)n1	none
Cc1nc(-c2ccc3[nH]c(=O)oc3c2)cs1	Sa growth 42C -1.1
c1ccc(Nc2nc3nonc3nc2Nc2ccccc2)cc1	Sa growth 42C -1.6
Cn1nnnc1SCCCC(=O)c1ccc(F)cc1	none
NC1=CC(=O)c2ccccc2C1=O	Sa growth 42C 0.6
CC1COc2c(N3CCN(C)CC3)c(F)cc3c(=O)c(C(=O)O)cn1c23 (centres undefined)	Sa growth 42C -0.5 (no result: S aureus helic)
O=C(COc1ccc(Cl)cc1Cl)NC1CCS(=O)(=O)C1 (centres undefined)	none
Cc1oc2c(c1C(=O)NCCCN1CCOCC1)C(=O)c1ccccc1C2=O	Sa growth 42C 1.7
NNc1ccc2c(Cl)cc(Cl)c(O)c2n1	Sa growth 42C 4.2
Cc1ccc(CNC(=O)Cn2sc3nc(C)cc(C)c3c2=O)cc1	none
Cc1ccc(Nc2ssc(=O)c2Cl)cc1C	none
CC(=O)Nc1ccc(OC(=O)COc2cccc(C)c2)cc1	none
Cc1cc(=S)nc(C(C)C)[nH]1	Sa growth 42C 28
COC(=O)c1c2c(n3ccccc13)C(=O)c1ccccc1C2=O	none (no result: Sa growth 42C)
Cc1nn(Cc2ccccc2)c(Cl)c1C(=O)Nc1nnc(-c2ccccc2)o1	none
Fc1ccc(Nc2nc(-c3ccncc3)nc3ccccc23)cc1	none
O=C(/C=C/N(c1ccccc1)c1ccccn1)C(F)(F)F	none
CCOc1cccc(C2c3c(-c4cc(C)ccc4O)n[nH]c3C(=O)N2Cc2ccco2)c1 (centres undefined)	Sa growth 42C 35.5 (no result: S aureus helic)
O=C(CSc1nnc(NC(=O)Nc2ccccc2)s1)Nc1cccc(F)c1	none (no result: S aureus helic)
COc1ccc(-c2nc3c(=O)n(C)c(=O)nc-3n(C)n2)cc1OC	none
O=C(O)CC(C(=O)O)N1C(=O)/C(=C\c2ccco2)SC1=S (centres undefined)	none
Cc1ccc(Cn2c(=O)cc(C(=O)NCc3cccs3)c3ccccc32)cc1	none
CCOc1cc(/C=C2/SC(=S)N(C(CC)C(=O)O)C2=O)ccc1O (centres undefined)	none
CCOc1ccc(S(=O)(=O)/N=C2/C=C(Sc3ncn[nH]3)C(=O)c3ccccc32)cc1	none
CSc1nc2scc(-c3cccs3)c2c(=O)n1CC(C)C	none
CCN1CCN(C(=O)CC2OC(=O)c3ccccc32)CC1 (centres undefined)	none
Cc1ccc(C)c(-c2nnc(NC(=O)c3ccccc3S(C)(=O)=O)o2)c1	Sa growth 42C 2.0
COCC(C)n1c(=S)nnc2c3ccccc3[nH]c21 (centres undefined)	none
O=C(NCCc1ccccc1)c1sc(=S)n2c1[nH]c(=O)c1ccccc12	none
CN(C)c1ncn(Cc2c(Cl)cccc2Cl)c2ncnc1-2	none
O=C1C=C(Cc2ccc(F)cc2)C(=O)c2ccccc21	Sa growth 42C 0.2
Cc1ccc(N2CCN(c3cnn(-c4nc5ccccc5s4)c(=O)c3N(C)C)CC2C)cc1 (centres undefined)	none
Fc1ccc(CN2CCCN(c3ccc4c(c3)OCCO4)CC2)cc1	none
CN(c1ccccc1)S(=O)(=O)c1ccc(NC(=O)c2nc(S(C)(=O)=O)ncc2Cl)cc1	Sa growth 42C -1.2 (no result: S aureus helic)
COc1ccc(-c2n[nH]c(=S)n2CCC(=O)O)cc1	none
N#CC(C#N)=NNc1ccc(SC(F)F)cc1	Sa growth 42C 0.9
c1coc(C2=NCCN2)c1	none
CC(=O)Nc1ccc(Oc2nc(-c3ccccc3F)nc3ccccc23)cc1	none
COc1ccc(-c2cc(C(F)(F)F)nc(SCCC(=O)N(C)Cc3ccccc3)n2)cc1	none
O=C1CC(c2nc3ccccc3[nH]2)CN1c1cccc2ccccc12 (centres undefined)	none
Cc1nc2ccccn2c1/C(O)=C1\C(=O)C(=O)N(CCCN2CCOCC2)C1c1cccc(F)c1 (centres undefined)	none
CC1COc2c(N3CCN(C)CC3)c(F)cc3c(=O)c(C(=O)OCc4ccccn4)cn1c23 (centres undefined)	Sa growth 42C -1.0
COC(=O)c1cn(-c2ccccc2)nc1N	none
